Out of some 5,500 compounds screened, about 2,000 (36%) were called active. Roughly 18% stayed inconclusive and do not appear here. No stated cut-off is given here; in the data, active means normalized growth mostly below about 0.91 (no sharp cut-off); inconclusive means no clear call, values can overlap the other calls; inactive means mostly above about 0.92. The list shows a part of the results.
Assay: chemical genetic growth profiling, strain panel (AID 1159580);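 further: tested at 20 µM; growth read once vehicle control cultures reached saturation at 30 °C; 1 = growth at the plate median or of vehicle wells; lower values mean less growth of the strain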
Conditions: growth OD
[1] = S. cerevisiae deletion strains, locus YDL101C, strain DUN1, active compounds read low
[2] = S. cerevisiae deletion strains, locus YHR030C, strain SLT2, active compounds read low

Measured: normalized growth

N=C(N)SCc1c(F)cccc1Cl
inactive: S. cerevisiae deletion strains, locus YAL013W, strain DEP1, active compounds read low 0.996 | S. cerevisiae deletion strains, locus YBR229C, strain ROT2, active compounds read low 0.986 | S. cerevisiae deletion strains, locus YCL061C, strain MRC1, active compounds read low 1.01 | [1] 0.968 | S. cerevisiae deletion strains, locus YDL134C, strain PPH21, active compounds read low 1 | S. cerevisiae deletion strains, locus YDR150W, strain NUM1, active compounds read low 0.984 | S. cerevisiae deletion strains, locus YEL061C, strain CIN8, active compounds read low 0.98 | S. cerevisiae deletion strains, locus YGR078C, strain PAC10, active compounds read low 0.989 | S. cerevisiae deletion strains, locus YGR229C, strain SMI1, active compounds read low 0.998 | [2] 0.947 | S. cerevisiae deletion strains, locus YHR087W, strain rtc3, active compounds read low 0.978 | S. cerevisiae deletion strains, locus YJR043C, strain POL32, active compounds read low 0.99 | S. cerevisiae deletion strains, locus YJR075W, strain HOC1, active compounds read low 0.991 | S. cerevisiae deletion strains, locus YKL190W, strain CNB1, active compounds read low 0.983 | S. cerevisiae deletion strains, locus YLR039C, strain RIC1, active compounds read low 0.978 | S. cerevisiae deletion strains, locus YLR058C, strain SHM2 (second series), active compounds read low 0.986 | S. cerevisiae deletion strains, locus YLR085C, strain ARP6, active compounds read low 0.993 | S. cerevisiae deletion strains, locus YLR262C, strain YPT6, active compounds read low 0.989 | S. cerevisiae deletion strains, locus YML094W, strain GIM5, active compounds read low 0.935 | S. cerevisiae deletion strains, locus YMR219W, strain ESC1, active compounds read low 1 | S. cerevisiae deletion strains, locus YMR263W, strain SAP30, active compounds read low 1.04 | S. cerevisiae deletion strains, locus YNL128W, strain TEP1, active compounds read low 0.968 | S. cerevisiae deletion strains, locus YNL153C, strain GIM3, active compounds read low 1.01 | S. cerevisiae deletion strains, locus YNL298W, strain CLA4 (second series), active compounds read low 0.96 | S. cerevisiae deletion strains, locus YNL322C, strain KRE1, active compounds read low 0.982 | S. cerevisiae deletion strains, locus YNR030W, strain Alg12, active compounds read low 0.975 | S. cerevisiae deletion strains, locus YPL055C, strain LGE1, active compounds read low 0.956 | S. cerevisiae deletion strains, locus YPL241C, strain CIN2, active compounds read low 1.12 | S. cerevisiae deletion strains, locus YPR135W, strain CTF4, active compounds read low 0.896 | S. cerevisiae strains, strain wild type, active compounds read low 0.986

N/C(=N/OCc1c(F)cccc1Cl)c1ccc(Cl)cc1
inactive: S. cerevisiae deletion strains, locus YAR019C, strain CDC15, active compounds read low 0.914 | S. cerevisiae deletion strains, locus YBL105C, strain PKC1, active compounds read low 0.922 | S. cerevisiae deletion strains, locus YBR135W, strain CKS1, active compounds read low 0.929 | S. cerevisiae deletion strains, locus YBR136W, strain MEC1, active compounds read low 0.92 | S. cerevisiae deletion strains, locus YBR160W, strain CDC28, active compounds read low 0.932 | S. cerevisiae deletion strains, locus YDL017W, strain CDC7, active compounds read low 0.921 | S. cerevisiae deletion strains, locus YDL028C, strain MPS1, active compounds read low 0.93 | [1] 0.921 | S. cerevisiae deletion strains, locus YDL108W, strain KIN28, active compounds read low 0.922 | S. cerevisiae deletion strains, locus YDL132W, strain cdc53, active compounds read low 0.95 | S. cerevisiae deletion strains, locus YDL214C, strain PRR2, active compounds read low 0.91 | S. cerevisiae deletion strains, locus YDR052C, strain DBF4, active compounds read low 0.941 | S. cerevisiae deletion strains, locus YDR054C, strain cdc34, active compounds read low 0.905 | S. cerevisiae deletion strains, locus YDR226W, strain ADK1, active compounds read low 0.905 | S. cerevisiae deletion strains, locus YDR477W, strain SNF1, active compounds read low 0.92 | S. cerevisiae deletion strains, locus YER123W, strain YCK3, active compounds read low 0.934 | S. cerevisiae deletion strains, locus YER133W, strain GLC7, active compounds read low 0.912 | S. cerevisiae deletion strains, locus YFL009W, strain cdc4, active compounds read low 0.913 | S. cerevisiae deletion strains, locus YFL029C, strain CAK1, active compounds read low 0.922 | S. cerevisiae deletion strains, locus YFR003C, strain YPI1, active compounds read low 0.924 | S. cerevisiae deletion strains, locus YFR019W, strain FAB1, active compounds read low 0.914 | S. cerevisiae deletion strains, locus YFR028C, strain CDC14, active compounds read low 0.94 | S. cerevisiae deletion strains, locus YGR040W, strain KSS1, active compounds read low 0.919 | S. cerevisiae deletion strains, locus YGR052W, strain FMP48, active compounds read low 0.925 | S. cerevisiae deletion strains, locus YGR092W, strain DBF2, active compounds read low 0.824 | S. cerevisiae deletion strains, locus YHR082C, strain KSP1, active compounds read low 0.974 | S. cerevisiae deletion strains, locus YHR205W, strain SCH9, active compounds read low 0.765 | S. cerevisiae deletion strains, locus YIL147C, strain SLN1, active compounds read low 0.916 | S. cerevisiae deletion strains, locus YJL095W, strain BCK1, active compounds read low 0.842 | S. cerevisiae deletion strains, locus YJL128C, strain PBS2, active compounds read low 0.945 | S. cerevisiae deletion strains, locus YJL157C, strain FAR1, active compounds read low 0.929 | S. cerevisiae deletion strains, locus YJR016C, strain ILV3, active compounds read low 0.929 | S. cerevisiae deletion strains, locus YJR066W, strain TOR1 (second series), active compounds read low 0.962 | S. cerevisiae deletion strains, locus YJR066W, strain TOR1, active compounds read low 0.93 | S. cerevisiae deletion strains, locus YKL048C, strain ELM1, active compounds read low 0.903 | S. cerevisiae deletion strains, locus YKL067W, strain YNK1, active compounds read low 0.923 | S. cerevisiae deletion strains, locus YKL101W, strain HSL1, active compounds read low 0.911 | S. cerevisiae deletion strains, locus YKL193C, strain SDS22, active compounds read low 0.907 | S. cerevisiae deletion strains, locus YKL203C, strain TOR2, active compounds read low 0.997 | S. cerevisiae deletion strains, locus YLR133W, strain CKI1, active compounds read low 0.935 | S. cerevisiae deletion strains, locus YLR403W, strain SFP1, active compounds read low 0.847 | S. cerevisiae deletion strains, locus YML070W, strain DAK1, active compounds read low 0.909 | S. cerevisiae deletion strains, locus YMR001C, strain CDC5, active compounds read low 0.916 | S. cerevisiae deletion strains, locus YMR205C, strain PFK2 (second series), active compounds read low 0.886 | S. cerevisiae deletion strains, locus YMR277W, strain FCP1, active compounds read low 0.919 | S. cerevisiae deletion strains, locus YNL006W, strain LST8, active compounds read low 0.928 | S. cerevisiae deletion strains, locus YNL020C, strain ARK1, active compounds read low 0.926 | S. cerevisiae deletion strains, locus YNL161W, strain CBK1, active compounds read low 0.916 | S. cerevisiae deletion strains, locus YNL183C, strain NPR1, active compounds read low 0.956 | S. cerevisiae deletion strains, locus YNL207W, strain RIO2, active compounds read low 0.903 | S. cerevisiae deletion strains, locus YNL222W, strain SSU72, active compounds read low 0.933 | S. cerevisiae deletion strains, locus YNL307C, strain MCK1 (second series), active compounds read low 0.917 | S. cerevisiae deletion strains, locus YOL078W, strain AVO1, active compounds read low 0.915 | S. cerevisiae deletion strains, locus YOL136C, strain PFK27, active compounds read low 0.901 | S. cerevisiae deletion strains, locus YOR061W, strain CKA2, active compounds read low 0.966 | S. cerevisiae deletion strains, locus YOR119C, strain RIO1, active compounds read low 0.983 | S. cerevisiae deletion strains, locus YOR231W, strain MKK1, active compounds read low 0.932 | S. cerevisiae deletion strains, locus YOR329C, strain SCD5, active compounds read low 0.915 | S. cerevisiae deletion strains, locus YPL031C, strain PHO85, active compounds read low 0.902 | S. cerevisiae deletion strains, locus YPL153C, strain RAD53, active compounds read low 0.933 | S. cerevisiae deletion strains, locus YPL204W, strain HRR25, active compounds read low 0.908 | S. cerevisiae deletion strains, locus YPL209C, strain IPL1, active compounds read low 0.919 | S. cerevisiae deletion strains, locus YPR025C, strain CCL1, active compounds read low 0.926 | S. cerevisiae deletion strains, locus YPR106W, strain ISR1, active compounds read low 0.915 | S. cerevisiae deletion strains, locus YPR111W, strain DBF20, active compounds read low 0.911 | S. cerevisiae deletion strains, strain NNK1, active compounds read low 0.899 | S. cerevisiae deletion strains, strain TSCII, active compounds read low 0.91
active: [2] 0.721 | S. cerevisiae deletion strains, locus YHR079C, strain IRE1, active compounds read low 0.326 | S. cerevisiae deletion strains, locus YLR113W, strain HOG1, active compounds read low 0.785 | S. cerevisiae deletion strains, locus YPL256C, strain CLN2, active compounds read low 0.767

From PubChem BioAssay AID1159580 (chemical genetic matrix, 2015)
